# Screening results as filed in PubChem.
# Sampled rows, rich in hits. Any-hit rate of the full collection: about 2.2%.
# KLF5 inh – inhibitors of KLF5 expression; DLD-1 KLF5 promoter-luciferase reporter, luminescence; AID 1700; hit rate 0.23% among 290,000; inhibition, % at 5 µM;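 active = inhibition above a per-plate limit of that plate's mean compound inhibition plus 3 SD, cut at about 60% in these data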;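 note: 0% = DMSO wells and 100% = LY294002 at 200 µM; higher means less KLF5 promoter-driven luciferase light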
# BaF3 tox – reduces parental Ba/F3 cell viability, JAK2V617F counter-screen; CellTiter-Glo ATP luminescence; inhibition, % at 5.6 µM; hit rate 1.1% among 220,000; AID 1486;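 active = inhibition above a per-campaign cutoff, the mean inhibition of all tested compounds plus 3 SD, cut at about 27% in these data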;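 note: 0% = DMSO wells and 100% = JAK Inhibitor I control wells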
# APP 5UTR inh – APP translation inhibition. hit rate 0.82% among 190,000. SH-SY5Y APP 5'UTR-luciferase reporter, luminescence. inhibition, % at 2 µM. AID 1285;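 active = inhibition above a set limit, derived from the sample mean plus 3 SD, cut at about 45% in these data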
# IEC-6 tox – IEC-6 cytotoxicity, counter-screen for KLF5 inhibitors | inhibition, % at 5 µM | luminescence viability | AID 1825 | hit rate 0.78% among 290,000; in the data active = inhibition above about 22%;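 note: 0% = plate median of test compound wells and 100% = cytotoxic reference compound wells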
# aSyn 5UTR inh – 5' untranslated region of α-synuclein, MLPCN primary screen; alpha-synuclein 5'UTR reporter, inhibitor activity; inhibition, % (tested at 7.5 µM); hit rate 0.82% among 300,000; in the data active = inhibition above about 60%;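 note: H4 neuroglioblastoma cells stably carrying SNCA 5'UTR luciferase fusion; 0% = DMSO wells and 100% = positive control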
# Ba/F3 V617F tox – reduce viability of Ba/F3 cells dependent on JAK2V617F; Ba/F3 EpoR-JAK2V617F viability, ATP luminescence; inhibition, % at 5.6 µM; hit rate 1.1% among 220,000; AID 1446;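 active = inhibition above the campaign mean plus 3 SD over all tested compounds, cut at about 24% in these data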;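 note: cytokine-independent growth of Ba/F3 cells driven by EpoR plus mutant JAK2; 0% = DMSO-treated cells and 100% = JAK inhibitor I control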
# Numbers without * were called inactive; x = not tested or not shown.
SMILES,KLF5 inh,BaF3 tox,APP 5UTR inh,IEC-6 tox,aSyn 5UTR inh,Ba/F3 V617F tox
COc1nc(NC(=O)c2ccc(F)cc2)nc(OC)c1-c1ccccc1,-2,x,x,-5,42,x
O=C(Nc1ccc(Cl)cc1)Nc1ccccc1Sc1ncc([N+](=O)[O-])s1,-52,-3,x,-3,-90,-3
O=C(Oc1c(CN2CCOCC2)cc(Cl)c2cccnc12)c1ccccc1,-15,0,53*,26*,45,-3
COc1ccc(N(CC2CO2)S(=O)(=O)c2ccc(C)cc2)cc1 (centres undefined),0,x,x,2,13,x
CSc1ncccc1C(=O)N1CCN(S(=O)(=O)c2cc(C)ccc2C)CC1,-9,x,x,0,15,x
CC(=O)OC(CC(=O)O)C[N+](C)(C)C (centres undefined),-6,8,-13,-8,68*,-2
O=C1CCCN1c1ccc(S(=O)(=O)NCCOc2ccccc2)cc1,-9,5,3,1,0,2
COc1ccc(C(CNC(=O)c2cccc(S(=O)(=O)NCc3ccccc3)c2)N2CCOCC2)cc1 (centres undefined),x,x,x,x,9,x
Cc1ccc(S(=O)(=O)N2CCCCC2)cc1NC(=O)Cn1c(=O)cnc2ccccc21,-35,11,-12,2,5,7
COC(=O)c1ccccc1NC(=O)Cn1c(-c2nonc2N)nc2ccccc21,-29,50*,95*,35*,36,50*
COc1cc2c(cc1OC)C(c1ccc(Br)cc1)NCC2 (centres undefined),x,x,x,x,63*,x
Oc1ccccc1-c1csc(-c2ccccc2)n1,-13,3,-116,8,-122,-1
CC(=O)N1CCc2cc(S(=O)(=O)NCCC(=O)NCCc3ccc(Cl)cc3)ccc21,-12,x,x,6,8,x
CCCCCCCC#Cc1ccccc1/C=N/S(=O)c1ccc(C)cc1 (centres undefined),-20,38*,19,-2,x,8
CN(/N=C/c1cc(Br)cc(Br)c1O)c1cccc(C(F)(F)F)n1,-2,x,x,9,70*,x
Cc1nn(Cc2ccccc2Cl)c2sc(C(=O)NC(C)(C)C)cc12,6,3,-20,2,57,-2
O=C(COC(=O)CNS(=O)(=O)c1ccc(Br)cc1Cl)NCCc1ccccc1,-12,x,x,6,-7,x
CCOc1ccc(Cl)cc1S(=O)(=O)N1CCC(C(=O)NCc2ccco2)CC1,0,x,x,-5,12,x
Cc1ccc(NC2=C/C(=N\S(=O)(=O)c3cccs3)c3ccccc3C2=O)c(C)c1,-81,33*,-105,8,118*,56*
Cn1c(-c2ccccc2)c[n+]2c1-c1ccccc1C2,-11,63*,-9,5,-17,85*
COc1ccc(-c2cc(-c3cccs3)c(C#N)c(SCC(=O)NCc3ccco3)n2)cc1,-17,7,96*,0,x,7
COc1ccc(-c2nc(-c3cccs3)no2)cc1,-5,3,x,0,83*,-4
O=C(/C=C/c1cccs1)NC(=S)NNC(=O)c1ccccc1O,2,54*,18,-4,103*,94*
CCc1n[nH]c(=S)n1/N=C/c1c(C)nn(-c2ccccc2)c1Cl,-5,1,7,-3,106*,0
O=C(c1ccc(F)cc1)N1CCN(S(=O)(=O)c2ccc(Br)cc2)CC1,-36,x,x,7,8,x
SMILES,KLF5 inh,BaF3 tox,APP 5UTR inh,IEC-6 tox,aSyn 5UTR inh,Ba/F3 V617F tox
COc1ccc(C(=O)NCC(=O)N/N=C/c2cn(C)c3ccccc23)cc1OC,-30,x,x,3,x,x
CN(C(=O)COc1ccccc1C(=O)NCCOc1ccccc1)c1ccccc1,-15,36*,13,7,-20,11
O=C(CS(=O)(=O)c1ccc(Cl)cc1)Nc1nnc(-c2cccs2)o1,-27,x,x,3,8,x
O=C(COC(=O)COc1ccc(Cl)cc1)Nc1ccc(N2CCOCC2)cc1,6,3,4,2,-5,0
Cn1c(=O)c2[nH]c(COc3ccc(C(C)(C)C)cc3)nc2n(C)c1=O,-4,48*,x,8,-7,26*
Cc1cc(NC(=O)CN(C)S(=O)(=O)c2cnc[nH]2)ccc1Br,-61,x,x,3,-27,x
COc1cccc(C2CC(c3cccs3)=NN2C(=O)CSc2nc3c(cnn3-c3ccc(F)cc3)c(=O)[nH]2)c1OC (centres undefined),-3,1,55*,-5,7,-3
COc1ccc(C(=O)N/N=C/c2c[nH]c3ccccc23)cc1,-43,x,x,1,-70,x
CCCCOc1cccc(C(=O)Nc2ccc(NC(=O)c3cccs3)cc2)c1,-45,x,x,6,64*,x
Cc1cccc(NC(=O)N2CCCc3ccccc32)c1C,-16,x,x,-3,-29,x
Cn1c(=O)c2c(=O)cc(NNC(=O)C(C)(C)C)[nH]c2n(C)c1=O,-25,3,46*,4,15,3
O=C(Sc1cccc2cccnc12)c1ccc(F)cc1,17,41*,71*,87*,x,43*
Cc1ccc(-c2nnc(CN3CCCCC3C)o2)cc1 (centres undefined),-14,x,x,11,-8,x
Oc1ccccc1C(Nc1nccs1)c1ccc2cccnc2c1O (centres undefined),27,-6,x,14,77*,2
COC(=O)CN1C(=O)N/C(=C/c2cc(OC)c(OC)cc2C)C1=O,-6,90*,-31,4,11,-2
Cc1ccc(N=Nc2ccc(O)c3ncccc23)cc1,5,11,78*,1,86*,2
CCOC(=O)/C=C(\C)Sc1cc(=O)oc2ccccc12,-14,6,-10,3,-7,4
Cc1ccc(NS(=O)(=O)c2ccc(C(=O)NNC(=O)c3ccccc3O)cc2)cc1,x,x,x,x,14,x
COc1cc(C(=O)NCC(=O)Nc2ccc(F)c(F)c2)ccc1OCC(=O)N1CCOCC1,x,x,x,x,3,x
N#C/C(=C\c1ccc(N2CCOCC2)o1)c1nc2ccccc2[nH]1,-8,2,-156,-3,15,1
Cc1cccc(NC(=S)N2CCC(NC(=O)c3cccc(F)c3)CC2)c1,-16,x,x,-3,9,x
CCOc1ccc(S(=O)(=O)N2CCN(S(=O)(=O)c3ccc(OCC)cc3)C(C)C2)cc1 (centres undefined),-6,1,52*,-5,-3,-3
COc1cccc2sc(Nc3nc(-c4ccncc4)cs3)nc12,54,83*,94*,54*,105*,85*
CC1CCc2c(sc(NC(=O)c3c([N+](=O)[O-])cnn3C)c2C(N)=O)C1 (centres undefined),-22,x,x,8,x,x
CCN(CC)c1ccc(/C=N/Nc2nc3ccccc3[nH]2)c(O)c1,-5,4,-9,2,84*,3
CN(C)CCC(=O)C(Cc1ccccc1)c1ccccc1 (centres undefined),x,x,x,x,99*,x
